# Measurements from PubChem BioAssay AID488969 (Vanderbilt High Throughput Screening Facility, 2010).
# Over roughly 110,000 compounds, “z-score” has its median near -0.1; the highest 2% begin near 2. What follows is part of a selection rich in the highest values, with near analogues and random picks from the rest. Activity calls are given as the source filed them.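 How the source made its calls: active means z-score in the third read window above 3 or below -3; inactive means the rest.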
# Target: Metabotropic glutamate receptor 8 (Rattus norvegicus) (UniProt P70579)
# Test: mGluR8 Gi/Go-coupled signaling modulation – cell-based, rat, thallium flux, HTS, primary screen (AID 488969)
# Settings: HEK293 rat mGluR8, GIRK (G protein-gated inwardly rectifying potassium channel) thallium flux, FluoZin2; at 10 µM; stronger effect = higher value; submaximal glutamate (EC20) added with thallium
# Metabotropic glutamate receptor 8 (Rattus norvegicus), sequence (P70579 whole entry, looked up): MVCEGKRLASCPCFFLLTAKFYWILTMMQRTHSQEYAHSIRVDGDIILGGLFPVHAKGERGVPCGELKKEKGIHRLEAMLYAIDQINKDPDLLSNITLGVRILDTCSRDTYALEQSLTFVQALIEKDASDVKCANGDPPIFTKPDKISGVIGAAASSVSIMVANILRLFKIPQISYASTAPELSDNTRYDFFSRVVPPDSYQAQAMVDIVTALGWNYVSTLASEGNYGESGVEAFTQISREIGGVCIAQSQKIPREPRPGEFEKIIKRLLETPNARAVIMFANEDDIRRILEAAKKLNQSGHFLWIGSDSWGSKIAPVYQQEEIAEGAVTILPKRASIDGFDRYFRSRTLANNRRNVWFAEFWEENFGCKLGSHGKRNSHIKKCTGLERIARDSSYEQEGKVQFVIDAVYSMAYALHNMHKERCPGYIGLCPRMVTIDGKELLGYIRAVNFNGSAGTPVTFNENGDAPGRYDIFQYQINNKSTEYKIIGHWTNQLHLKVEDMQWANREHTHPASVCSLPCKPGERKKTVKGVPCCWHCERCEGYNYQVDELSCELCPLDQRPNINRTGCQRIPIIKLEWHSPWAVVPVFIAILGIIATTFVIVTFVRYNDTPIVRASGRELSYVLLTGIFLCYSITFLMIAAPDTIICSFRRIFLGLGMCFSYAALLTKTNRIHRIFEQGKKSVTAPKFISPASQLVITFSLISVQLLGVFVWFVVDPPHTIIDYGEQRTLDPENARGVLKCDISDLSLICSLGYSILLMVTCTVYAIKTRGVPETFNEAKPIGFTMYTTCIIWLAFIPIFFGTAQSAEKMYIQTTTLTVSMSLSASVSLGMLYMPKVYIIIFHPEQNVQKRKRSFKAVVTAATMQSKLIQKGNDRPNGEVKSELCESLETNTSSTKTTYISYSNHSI
row,SMILES,z-score
1,CCCC(=O)Nc1c2c(nn1-c1ccc(OC)cc1)CS(=O)C2 (configuration not stated),-1.01
2,CC1=C(C(=O)Nc2ccc(F)cc2)C(c2ccc(C)o2)C2=C(CC(C)(C)CC2=O)N1 (configuration not stated),0.288
3,Cc1ccc(O)c(NC(=S)NC(=O)c2ccc(-c3ccc(Cl)cc3)o2)c1,0.233
4,S=c1[nH]nc(CSc2nc3ccccc3s2)n1C1CCCCC1,14.9 (active)
5,Cn1c(=O)c2c(nc(NCCO)n2C)n(C)c1=O,0.204
6,CN(C)CCNC(=O)Nc1ccc(Cl)c(Cl)c1,0.092
7,Cc1ccc(CNC(=O)C(=O)NCCC2=CCCCC2)cc1,-0.102
8,c1ccc(OCCSc2nc3ccccc3[nH]2)cc1,2.69
9,CCCN(CCC)S(=O)(=O)c1ccc(C(=O)Nc2nnc(-c3cccc(OC)c3)o2)cc1,3.65 (active)
10,COc1ccccc1/C=C/C(=O)NC(=S)NC(C)C,0.776
11,O=C(Cc1ccccc1F)Nc1ccc(Cl)nc1,0.217
12,O=C(N/N=C\c1ccc(Sc2ccccn2)o1)c1cccc(Br)c1,1.77
13,COc1ccc(CO/N=C/c2c(C)[nH]c(=O)[nH]c2=O)cc1,3.36 (active)
14,COc1ccccc1NC(=S)Nc1cccc2cnccc12,-0.138
15,CC(C)(C)c1cc[n+](/C(C(=S)NC2CC2)=C(/[O-])c2ccc(Cl)s2)cc1,-0.275
16,CC(C)(C)Nc1nc2nonc2nc1NC(C)(C)C,-0.28
17,Cn1c(=O)c([N+](=O)[O-])c(NCc2ccccc2)c2ccccc21,-0.608
18,O=CN1CC(=O)N(c2ccccc2)c2c([nH]c3ccccc23)C1,0.383
19,COc1ccc(N(CC(=O)Nc2nc3ccc(C)cc3s2)S(=O)(=O)c2c(C)nn(C)c2C)cc1,2.44
20,O=c1[nH]c(CN2CCN(c3ccccc3)CC2)nc2ccccc12,0.214
21,COc1cc(C(=O)NCc2cn3ccsc3n2)cc(OC)c1OC,-0.0269

row,SMILES,z-score
1,S=C(NCc1cccs1)Nc1ccc(Cl)cc1,0.118
2,Cc1cc(N2C(=O)C3C4c5ccccc5C(c5ccccc54)C3C2=O)no1 (configuration not stated),-0.47
3,COc1ccc(C(=O)NC2CCCCCC2)cc1S(=O)(=O)N1CCCc2ccccc21,-0.00531
4,O=C(Nc1nnc(-c2ccc3c(c2)OCCO3)o1)c1ccc(Cc2ccccc2)cc1,-0.048
5,CCOc1ccc(Cl)cc1/C=N/O,-0.395
6,COC(=O)Nc1ccc(OCc2ccccc2)cc1,0.466
7,O=c1c2c(nc3c(-c4ccccc4)c[nH]n13)CCC2,-0.819
8,CSc1ccccc1C(=O)Nc1cccc(C)c1,-0.792
9,CCOc1ccccc1-c1nc(C(N)=O)c2[nH]c(=O)n(-c3cccc(C)c3)c2n1,-1.43
10,CC(/C=N/n1c(-c2ccc(Cl)cc2)n[nH]c1=S)=C\c1ccco1,6.09 (active)
11,COc1ccc(C)cc1NC(=O)C(Sc1ccccc1)c1ccccc1 (configuration not stated),0.296
12,CN(CCCC(=O)NCc1ccco1)S(=O)(=O)c1ccccc1,2.39
13,COC(=O)c1sccc1NC(=S)N1CCN(c2ccccc2)CC1,-0.397
14,O=[N+]([O-])c1cc(/C=N/N2CCN(c3ccccc3)CC2)ccc1Cl,2.02
15,CC(=O)Nc1ccc(Oc2nc(C)cc(C)n2)cc1,0.187
16,COC(=O)c1ccc(C2C(Oc3ccc(OC)cc3)C(=O)N2CCc2ccc(OC)c(OC)c2)cc1 (configuration not stated),-0.234
17,O=C(NCCSc1c[nH]c2ccccc12)c1ccc(Br)o1,-0.00412
18,O=C(Nc1ccc(Cl)cc1)C1=Cc2cc(Cl)ccc2OC1,-0.109
19,CCC(c1nnnn1C(C)(C)C)N(Cc1ccco1)Cc1cc2cccc(C)c2[nH]c1=O (configuration not stated),0.737
20,CCOC(=O)CN1C(=O)C2(OCCCO2)c2ccccc21,-0.0349
21,Cc1noc(/C=C/N(C)C)c1S(=O)(=O)NC1CCCCC1,-0.658

row,SMILES,z-score
1,Cc1cccc(CSCCNC(=O)Nc2ccccc2)c1,-0.872
2,CC(C)CCn1cnc2c(NCc3ccccc3)ncnc21,2.07
3,O=C(CSc1cccc2cccnc12)NCc1ccco1,-0.028
4,Cc1cccc(NS(=O)(=O)c2ccc3c(c2)OCCO3)c1,2.76
5,CCc1ccc2oc(-c3cc(N=Cc4cccc(OC)c4O)ccc3O)nc2c1,-0.649
6,COc1ccc(OCC(=O)Nc2ccccc2OC(F)F)cc1,2.69
7,Fc1ccccc1CSc1nc2ncc(Br)cc2[nH]1,1.26
8,CCCCCCc1cc2cc(C(=O)NCc3ccccc3)c(=N)oc2cc1O,0.891
9,O=S(=O)(c1ccc(Oc2ccc(Cl)cc2)c(S(=O)(=O)N2CCCCC2)c1)N1CCCCC1,-0.278
10,CC(=O)c1cnn(-c2cc(Oc3cccc(C)c3)ncn2)c1C,2.24
11,COC(=O)c1ccc2c(=O)n(CCO)c(=S)[nH]c2c1,0.000255
12,COc1ccc(CCNC(=O)CCSc2nc(-c3ccco3)cc(C(F)(F)F)n2)cc1OC,-2.59
13,COC(=O)c1cc(Cl)c(NC(=O)/C=C/c2ccc(Cl)cc2)cc1OC,-0.0302
14,Cn1c(=O)n(C)c2cc(S(=O)(=O)N3CCOCC3)ccc21,-0.185
15,Oc1cnc2ccccc2c1CN1CCOCC1,-0.0791
16,c1coc(CN(Cc2ccco2)c2ncnc3c2oc2ccccc23)c1,-2.18
17,O=C(Nc1ccccc1)c1c(F)c(F)c(F)c(F)c1F,-0.122
18,CCC(=O)NC(=S)Nc1ccc(NC(=O)c2ccc(OC)cc2)cc1,-0.111
19,Cc1cc(Cl)ccc1OCc1n[nH]c(=S)n1C1CCCCC1,7.67 (active)
20,Cc1ccc(NC(=O)CN2C(=O)N/C(=C/c3ccc(C)s3)C2=O)cc1,0.22
